Results on three compounds are retold here after PubChem BioAssay (EPA / NIEHS).

Activity calls are given as the source filed them. The calls were made as follows: active = hit-call score of the fitted dose curve at least 0.9, where 1 is the maximum; inactive = score below 0.9.

Holding throughout (conditions): mRNA level, 48 h; actives raise or lower the signal
Read-out in assay [1]: Alkaline Phosphatase, Placental (ALPP) gene, ALPP (gene 250)
Briefly: LTEA_HepaRG_ALPP: Life Technologies and Expression Analysis (LTEA) Assay for Alkaline Phosphatase, Placental (ALPP) gene using HepaRG (AID 2283468). Put shortly:
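ALPP transcript level, measured by qRT-PCR and normalized to three housekeeping genes (ACTB, GAPDH, POLR2A), after 48 h dosing of differentiated HepaRG in serum-free induction medium. Top concentration 100 uM with half-log dilutions (8 points, 0.5% DMSO, duplicates); bidirectional fitting relative to DMSO.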

Read-out in assay [2]: Bcl-2 (BAD) gene, BAD (gene 572)
As to the kind of experiment: LTEA_HepaRG_BAD: Life Technologies and Expression Analysis (LTEA) Assay for Bcl-2 (BAD) gene using HepaRG (AID 2283469). Put shortly: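 Differentiated human HepaRG cells in serum-free induction medium were exposed in duplicate for 48 h to eight concentrations (top 100 uM, half-log steps, 0.5% DMSO). BAD mRNA was quantified by qRT-PCR normalised to ACTB, GAPDH and POLR2A, with bidirectional fitting versus DMSO.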

Read-out in assay [3]: Bcl-2 (BAX) gene, BAX (gene 581)
As to the kind of experiment: LTEA_HepaRG_BAX: Life Technologies and Expression Analysis (LTEA) Assay for Bcl-2 (BAX) gene using HepaRG (AID 2283470). The method in brief:
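Differentiated HepaRG cells exposed 48 h in serum-free induction medium, eight half-log concentrations from 100 uM, in duplicate, 0.5% DMSO vehicle. BAX mRNA by TaqMan qRT-PCR, normalised to ACTB, GAPDH and POLR2A.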

Read-out in assay [4]: Alpha-fetoprotein (AFP) gene, AFP (gene 174)
Briefly: LTEA_HepaRG_AFP: Life Technologies and Expression Analysis (LTEA) Assay for Alpha-fetoprotein (AFP) gene using HepaRG (AID 2283472). Put shortly:
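Differentiated human HepaRG cells exposed 48 h in serum-free induction medium, 8-point half-log series from 100 uM in 0.5% DMSO, duplicate. AFP mRNA by qRT-PCR, normalized to ACTB, GAPDH, POLR2A; bidirectional fit vs DMSO.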

Read-out in assay [5]: BCL2L11 (gene 10018)
Briefly: LTEA_HepaRG_BCL2L11: Life Technologies and Expression Analysis (LTEA) Assay for Bcl-2 (BCL2L11) gene using HepaRG (AID 2283473). The method in brief:
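BCL2L11 transcript levels are measured by Fluidigm qRT-PCR, normalized to three housekeeping genes. HepaRG cultures were plated 48 h, then treated 48 h with test chemical (top 100 uM, half-log, 0.5% DMSO vehicle); curves were fitted bidirectionally against DMSO.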

Read-out in assay [6]: Apolipoprotein A-V (APOA5) gene, APOA5 (gene 116519)
As to the kind of experiment: LTEA_HepaRG_APOA5: Life Technologies and Expression Analysis (LTEA) Assay for Apolipoprotein A-V (APOA5) gene using HepaRG (AID 2283474). Put shortly:
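APOA5 transcript levels were quantified by qRT-PCR, normalized to three housekeeping genes, after 48 h chemical treatment of HepaRG cells (8 points, 100 uM maximum, half-log steps, 0.5% DMSO). Curves fitted in both directions against vehicle.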

Read-out in assay [7]: Apoptosis regulator Bcl-2 (Homo sapiens) (UniProt P10415)
As to the kind of experiment: LTEA_HepaRG_BCL2: Life Technologies and Expression Analysis (LTEA) Assay for Bcl-2 gene using HepaRG (AID 2283475). The method in brief: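 Differentiated human HepaRG cells in serum-free induction medium exposed 48 h, in duplicate, to 8-point half-log series from 100 uM in 0.5% DMSO. BCL2 mRNA by qRT-PCR (TaqMan/Fluidigm), normalized to ACTB, GAPDH, POLR2A; bidirectional fit against DMSO.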

Read-out in assay [8]: Bcl-2 (BID) gene, BID (gene 637)
Briefly: LTEA_HepaRG_BID: Life Technologies and Expression Analysis (LTEA) Assay for Bcl-2 (BID) gene using HepaRG (AID 2283476). Put shortly:
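Gene expression by qRT-PCR in HepaRG cells after 48 h exposure, duplicate wells, eight half-log concentrations topping at 100 uM in 0.5% DMSO. Normalized to ACTB, GAPDH, POLR2A; bidirectional fitting relative to DMSO.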

Read-out in assay [9]: Caspase-3 (Homo sapiens) (UniProt P42574)
Briefly: LTEA_HepaRG_CASP3: Life Technologies and Expression Analysis (LTEA) Assay for cysteine-aspartic acid protease (CASP3) using HepaRG (AID 2283477). Put shortly: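 Expression of CASP3 was quantified by TaqMan qRT-PCR against three housekeeping genes (ACTB, GAPDH, POLR2A), bidirectionally versus 0.5% DMSO. HepaRG cultures received compounds in duplicate, top 100 uM with half-log steps, for 48 h in serum-free induction medium.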

Read-out in assay [10]: Cytochrome P450 (CYP24A1), CYP24A1 (gene 1591)
As to the kind of experiment: LTEA_HepaRG_CYP24A1: Life Technologies and Expression Analysis (LTEA) Assay for Cytochrome P450 (CYP24A1) using HepaRG (AID 2283478). The method in brief:
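mRNA of CYP24A1 quantified by TaqMan qRT-PCR (ACTB/GAPDH/POLR2A normalization) after 48 h chemical exposure of HepaRG cells, top concentration 100 uM, half-log steps, 0.5% DMSO vehicle, duplicates. Curves fitted bidirectionally against DMSO baseline.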

Read-out in assay [11]: Cytochrome P450 (CYP1A2), CYP1A2 (gene 1544)
As to the kind of experiment: LTEA_HepaRG_CYP1A2: Life Technologies and Expression Analysis (LTEA) Assay for Cytochrome P450 (CYP1A2) using HepaRG (AID 2283479). The method in brief:
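CYP1A2 transcript measured by TaqMan qRT-PCR against three housekeeping genes after 48-hour chemical exposure of HepaRG cells. Eight-point half-log series topping at 100 uM in 0.5% DMSO, duplicates; gain or loss fitted relative to vehicle.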

Read-out in assay [12]: cysteine-aspartic acid protease (CASP8), CASP8 (gene 841)
Briefly: LTEA_HepaRG_CASP8: Life Technologies and Expression Analysis (LTEA) Assay for cysteine-aspartic acid protease (CASP8) using HepaRG (AID 2283480). The method in brief:
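Differentiated human HepaRG cells, plated 48 h then switched to serum-free induction medium, were exposed in duplicate for 48 h to 8 half-log concentrations up to 100 uM in 0.5% DMSO. CASP8 mRNA was quantified by qRT-PCR, normalized to ACTB/GAPDH/POLR2A.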

Read-out in assay [13]: Cytochrome P450 (CYP2B6), CYP2B6 (gene 1555)
As to the kind of experiment: LTEA_HepaRG_CYP2B6: Life Technologies and Expression Analysis (LTEA) Assay for Cytochrome P450 (CYP2B6) using HepaRG (AID 2283481). The method in brief:
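CYP2B6 transcript level quantified by qRT-PCR against three housekeeping genes, fitted bidirectionally relative to DMSO. HepaRG cultures received chemicals for 48 h, 8-point half-log series from 100 uM in 0.5% DMSO, duplicate wells, serum-free induction medium.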

Read-out in assay [14]: Cytochrome P450 2C19 (Homo sapiens) (UniProt P33261)
Briefly: LTEA_HepaRG_CYP2C19: Life Technologies and Expression Analysis (LTEA) Assay for CYP2C19 using HepaRG (AID 2283482). The method in brief: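 CYP2C19 transcript levels by qRT-PCR, normalized to three housekeeping genes, in HepaRG cells after 48 h chemical exposure. Eight-point half-log series topping at 100 uM, 0.5% DMSO vehicle. Increases and decreases both fitted against DMSO.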

Read-out in assay [15]: CYP2C8 (gene 1558)
As to the kind of experiment: LTEA_HepaRG_CYP2C8: Life Technologies and Expression Analysis (LTEA) Assay for CYP2C8 using HepaRG (AID 2283483). Put shortly: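 Differentiated human HepaRG cells were exposed for 48 h in serum-free induction medium to eight half-log concentrations up to 100 uM in 0.5% DMSO, in duplicate. CYP2C8 mRNA was measured by TaqMan qRT-PCR, normalized to ACTB, GAPDH and POLR2A, and fitted bidirectionally against DMSO.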

Read-out in assay [16]: CYP2C9 (gene 1559)
As to the kind of experiment: LTEA_HepaRG_CYP2C9: Life Technologies and Expression Analysis (LTEA) Assay for CYP2C9 using HepaRG (AID 2283484). Put shortly:
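Differentiated human HepaRG cells were exposed 48 h in serum-free induction medium to eight half-log concentrations up to 100 uM in 0.5% DMSO. CYP2C9 mRNA was measured by qRT-PCR, normalized to ACTB, GAPDH and POLR2A, and fitted bidirectionally against DMSO.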

Read-out in assay [17]: CYP2E1 (gene 1571)
Briefly: LTEA_HepaRG_CYP2E1: Life Technologies and Expression Analysis (LTEA) Assay for CYP2E1 using HepaRG (AID 2283485). Put shortly: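 HepaRG cells, plated 48 h, then exposed 48 h in serum-free induction medium to eight half-log concentrations from 100 uM in 0.5% DMSO, duplicate. CYP2E1 mRNA by qRT-PCR, normalized to ACTB/GAPDH/POLR2A; bidirectional fit versus DMSO.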

Read-out in assay [18]: CYP4A11 (gene 1579)
Briefly: LTEA_HepaRG_CYP4A11: Life Technologies and Expression Analysis (LTEA) Assay for CYP4A11 using HepaRG (AID 2283486). The method in brief:
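Readout is CYP4A11 transcript level by qRT-PCR, normalized to three housekeeping genes and fitted bidirectionally against 0.5% DMSO. Human HepaRG cells were treated 48 h, in duplicate, with an 8-point half-log series topping at 100 uM.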

Read-out in assay [19]: adenosine kinase (ADK) gene, ADK (gene 132)
As to the kind of experiment: LTEA_HepaRG_ADK: Life Technologies and Expression Analysis (LTEA) Assay for adenosine kinase (ADK) gene using HepaRG (AID 2283471). The method in brief:
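Following 48 h exposure of HepaRG cells in 0.5% DMSO (top concentration 100 uM, duplicate wells), ADK mRNA induction or suppression was measured by qRT-PCR, normalised to ACTB/GAPDH/POLR2A, and fitted bidirectionally relative to vehicle.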

Read-out in assay [20]: Cytochrome P450 3A4 (Homo sapiens) (UniProt P08684)
As to the kind of experiment: LTEA_HepaRG_CYP3A4: Life Technologies and Expression Analysis (LTEA) Assay for CYP3A4 using HepaRG (AID 2283487). Put shortly: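 In a human hepatic line (HepaRG), duplicate wells were treated 48 h with up to 100 uM chemical in half-log dilutions. Endpoint: CYP3A4 mRNA induction or loss relative to 0.5% DMSO vehicle, by qRT-PCR.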

Caspase-3 (Homo sapiens), sequence (P42574 whole entry, looked up): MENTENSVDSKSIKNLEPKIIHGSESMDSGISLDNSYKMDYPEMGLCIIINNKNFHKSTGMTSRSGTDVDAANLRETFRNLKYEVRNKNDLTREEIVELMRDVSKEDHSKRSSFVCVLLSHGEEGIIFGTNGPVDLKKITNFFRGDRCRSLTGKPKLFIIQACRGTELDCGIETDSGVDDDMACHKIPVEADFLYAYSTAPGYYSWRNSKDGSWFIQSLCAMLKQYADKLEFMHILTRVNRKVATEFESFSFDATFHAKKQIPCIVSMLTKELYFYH
Cytochrome P450 2C19 (Homo sapiens), sequence (P33261 whole entry, looked up): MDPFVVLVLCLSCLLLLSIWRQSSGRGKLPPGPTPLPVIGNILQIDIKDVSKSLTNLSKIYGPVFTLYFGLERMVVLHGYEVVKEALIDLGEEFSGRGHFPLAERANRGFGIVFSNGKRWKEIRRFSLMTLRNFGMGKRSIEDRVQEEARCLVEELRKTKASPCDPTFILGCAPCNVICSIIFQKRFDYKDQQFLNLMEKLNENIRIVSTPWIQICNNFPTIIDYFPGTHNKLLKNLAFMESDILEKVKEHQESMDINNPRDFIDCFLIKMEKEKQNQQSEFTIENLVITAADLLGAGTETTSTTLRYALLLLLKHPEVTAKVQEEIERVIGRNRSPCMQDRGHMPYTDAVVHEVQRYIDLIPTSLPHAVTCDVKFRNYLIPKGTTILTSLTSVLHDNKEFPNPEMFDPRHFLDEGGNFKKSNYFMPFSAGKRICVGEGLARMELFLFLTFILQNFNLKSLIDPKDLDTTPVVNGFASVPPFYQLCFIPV
Apoptosis regulator Bcl-2 (Homo sapiens), sequence (P10415 whole entry, looked up): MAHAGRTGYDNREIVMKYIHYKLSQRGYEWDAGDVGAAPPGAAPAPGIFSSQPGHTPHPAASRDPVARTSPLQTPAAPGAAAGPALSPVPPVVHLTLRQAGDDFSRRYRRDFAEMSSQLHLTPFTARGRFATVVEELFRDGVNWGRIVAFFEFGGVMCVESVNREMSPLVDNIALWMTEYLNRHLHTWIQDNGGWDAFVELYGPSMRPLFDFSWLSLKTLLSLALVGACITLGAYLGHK
Cytochrome P450 3A4 (Homo sapiens), sequence (P08684 whole entry, looked up): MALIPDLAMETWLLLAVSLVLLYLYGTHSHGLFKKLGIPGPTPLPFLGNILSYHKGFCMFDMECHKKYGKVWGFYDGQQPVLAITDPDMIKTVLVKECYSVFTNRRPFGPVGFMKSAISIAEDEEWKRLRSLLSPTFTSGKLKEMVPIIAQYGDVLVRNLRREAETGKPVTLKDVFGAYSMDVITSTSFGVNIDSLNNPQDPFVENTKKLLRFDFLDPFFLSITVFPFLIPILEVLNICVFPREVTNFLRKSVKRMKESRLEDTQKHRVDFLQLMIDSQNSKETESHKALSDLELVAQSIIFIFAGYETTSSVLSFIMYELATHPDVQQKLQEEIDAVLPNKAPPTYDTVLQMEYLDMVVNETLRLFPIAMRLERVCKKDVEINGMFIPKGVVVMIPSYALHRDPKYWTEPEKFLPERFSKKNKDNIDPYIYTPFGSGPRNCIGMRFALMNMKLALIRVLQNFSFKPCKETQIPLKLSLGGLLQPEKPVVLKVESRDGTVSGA

For `O=C(O)c1cc(Oc2ccc(C(F)(F)F)cc2Cl)ccc1[N+](=O)[O-]`, the call in assay [1], in [2], in assay [3], in [4], in assay [5] and in assay [6] was inactive. The compound was classed as inactive in assay [7], in [8], in assay [9], in assay [10], in assay [11] and in [12]. The call in assay [14], in assay [16] and in [17] was inactive. In addition, the AC50 in assay [13] was 50 µM (active); in [15], 8.77 µM (active); in [18], 50 µM (active).

Consider `Nc1c(Cl)cc([N+](=O)[O-])cc1Cl`, for which the result in assay [2], in assay [3] and in [10] was inactive. Also, the AC50 is 64.1 µM (active) in assay [19]; 39.3 µM (active) in assay [4]; 50 µM (active) in assay [5]; 68.5 µM (active) in [6]; 50 µM (active) in assay [7]; 83.3 µM (active) in assay [8]. Besides, the AC50 is 17.3 µM (active) in assay [9]; 13 µM (active) in assay [11]; 50 µM (active) in [12]; 11.8 µM (active) in assay [13]; 85 µM (active) in assay [14]; 78.4 µM (active) in assay [15]. The AC50 in [16] is 63.8 µM (active); in assay [17], 40.4 µM (active); in assay [18], 67.4 µM (active); in assay [20], 11.5 µM (active).

Turning to `COP(=O)(OC)SCn1c(=O)oc2cc(Cl)cnc21`, the outcome in assay [1], in assay [2], in assay [3], in assay [19], in assay [4] and in assay [9] was inactive. The call in assay [10], in [11], in assay [12], in assay [15] and in assay [17] was inactive. Also, the AC50 was 50 µM (active) in assay [5]; 0.282 µM (active) in [6]; 50 µM (active) in assay [7]; 0.00316 µM (active) in assay [8]; 50 µM (active) in [13]; 50 µM (active) in [14]. Further, the AC50 in assay [16] was 36.9 µM (active); in assay [18] it was 36.2 µM (active); in assay [20], 37.3 µM (active).

A word on the AC50: it is the midpoint of the concentration-response curve, whichever way the signal moves.
